Screening results: PubChem BioAssay, National Center for Advancing Translational Sciences (NCATS)
G9a block: qHTS Assay for Inhibitors of Histone Lysine Methyltransferase G9a | G9a H3K9 monomethylation, AlphaScreen, 2 h | 350,000 compounds, 8.8% hits | Potency, µM (doses to about 102 µM), for inactives: top-dose activity, negative = inhibition, actives largely listed as inhibitors | Histone-lysine N-methyltransferase EHMT2 (Homo sapiens), Q96KQ7; further: on the % scale 0 is the no-effect control and ±100 the full control effect; nearly all actives have a fitted effect of over 75% in size
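Compounds were preincubated with 20 nM G9a for 15 min, after which biotinylated H3K9 peptide (500 nM) and SAM (20 uM) started a 2 h room-temperature reaction. Monomethylated product was quantified by antibody-based AlphaScreen chemiluminescence.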
L3MBTL1 block: qHTS Assay for the Inhibitors of L3MBTL1 | Lethal(3)malignant brain tumor-like protein 1 (Homo sapiens), Q9Y468 | AlphaScreen L3MBTL1–H3K9me1 peptide binding | Potency, µM (titrated, usually from 57.1 µM), for inactives: top-dose activity, negative = inhibition, hits mostly inhibitors | 230,000 compounds, 0.66% hits | AID 485360, 2010; further: on the % scale 0 is the no-effect control and ±100 the full control effect; nearly all actives have a fitted effect of over 60% in size
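Read-out is AlphaScreen signal from streptavidin donor and nickel chelate acceptor beads (10 ug/mL final each) bridging L3MBTL1 (50 nM) and biotinylated K9-monomethylated H3(1-15) peptide (75 nM), after 30 min compound exposure at room temperature.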
JMJD2A Tudor inh: qHTS Assay for Inhibitors of JMJD2A-Tudor Domain. Lysine-specific demethylase 4A (Homo sapiens), O75164. AlphaScreen JMJD2A-Tudor / H3K4me3 peptide binding. Potency, µM (titrated, usually from 114 µM), inactives show at the highest dose activity change, negative = inhibition, hits mostly inhibitors. 390,000 compounds, 4.4% hits; further: on the % scale 0 is the no-effect control and ±100 the full control effect; nearly all actives have a fitted effect of over 50% in size
Sfp inh: qHTS Assay for Inhibitors of Bacillus subtilis Sfp phosphopantetheinyl transferase (PPTase); Biochemical Sfp PPTase activity, qHTS; Potency, µM, inactives show largest response in the series, negative = inhibition, usual class: inhibitors; 4'-phosphopantetheinyl transferase ffp (Bacillus subtilis), Q9F4F7; 310,000 compounds, 3.5% hits; AID 1490, 2009;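 further: the enzyme is Sfp with the accession as filed and its product quenches rhodamine fluorescence; 0% = enzyme reaction without inhibitor and -100% = no enzyme wells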
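Sfp 15 nM + cpd, 15 min RT; start w/ rhodamine-CoA 5 uM, BHQ-2-YbbR 12.5 uM (final); 50 mM Hepes pH 7.6, 10 mM MgCl2, 0.01% NP-40, 0.01% BSA; read 525/598 nm at 0 and 30 min.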
HP1b chromo inh: HTS for Inhibitors of HP1-beta Chromodomain Interactions with Methylated Histone Tails; Chromobox protein homolog 1 (Homo sapiens), P83916; AlphaScreen HP1-beta / biotin-H3K9me3 peptide binding; Potency, µM (titrated, usually from 114 µM), inactives show top-dose activity change, negative = inhibition, most hits filed as inhibitors; 390,000 compounds, 0.56% hits; further: nearly all actives have a fitted effect of over 70% in size
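Compound inhibition of the preformed complex between 50 nM HP1-beta and 50 nM biotinylated H3K9me3 peptide was read by AlphaScreen. Buffer was PBS pH 7.4 with 0.01% Tween-20. Incubations ran 30 min at room temperature, with 10 ug/mL donor/acceptor beads.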
BAZ2B block: qHTS Assay for Inhibitors of BAZ2B; Potency, µM (highest dose often 114 µM), for inactives: at the top dose activity change, negative = inhibition, most hits filed as inhibitors; Bromodomain adjacent to zinc finger domain protein 2B (Homo sapiens), Q9UIF8; AlphaScreen BAZ2B-H3K14Ac peptide displacement; AID 504333, 2011; 360,000 compounds, 4.4% hits; further: on the % scale 0 is the no-effect control and ±100 the full control effect; nearly all actives have a fitted effect of over 60% in size
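Protein-peptide AlphaScreen: BAZ2B 50 nM, b-H3K14Ac 50 nM, 1x PBS pH 7.4 + 0.01% Tween-20. Preincubation 30 min RT; cpd 30 min RT (top 110 uM); beads 20 min RT, light-protected.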
Starred values were filed as active, the others as inactive; [ ] = dose if it differs, or a comment. Shown are actives, neighbours in structure and some others; about 12% of the full set was active somewhere. The call rests on the fitted dose curve; in most records, active means well fitted curve in the direction sought with a large enough effect; inconclusive means small, poorly fitted or top-dose-only effect, or another doubt; inactive means no such curve, though single readings can be large; an effect the other way counts as inactive or inconclusive. Potency means the concentration at half of the fitted maximal effect.

For C/C(=N/NC(=O)CNc1ccc(C)cc1)c1ccc(Br)s1 the results were G9a block 35µM*, L3MBTL1 block inconclusive, JMJD2A Tudor inh inconclusive, Sfp inh 0%, HP1b chromo inh -5% and BAZ2B block -18%.
c1ccc2nc3c(nc2c1)CCc1nonc1-3 was read as G9a block 16%[59 µM], L3MBTL1 block 6%, JMJD2A Tudor inh -8%, Sfp inh 5%, HP1b chromo inh 23% and BAZ2B block 3%.
Screening CN1CCN(c2ncnc3ccc(-c4ccoc4)cc23)CC1 returned G9a block 3%[0.501 µM] and Sfp inh 17%.
COC(=O)c1ccccc1S(=O)(=O)N1CCc2nc(-c3ccccc3)c3c(c2C1)CO[C@@H](C)C3 was read as Sfp inh -17%.
CSc1ccc(/C=N/n2c(C)nnc2C)cc1 was read as G9a block inconclusive, L3MBTL1 block 0%, JMJD2A Tudor inh 1%, Sfp inh 12%, HP1b chromo inh 10% and BAZ2B block -4%.
Screening c1ccc2c(N3CCCCC3)nc(N3CCCCC3)nc2c1 returned G9a block -11%[59 µM], L3MBTL1 block 43%, JMJD2A Tudor inh 30%, Sfp inh inconclusive, HP1b chromo inh 72% and BAZ2B block 15%.
For O=C(c1ccc(NS(=O)(=O)c2ccccc2)cc1)N1CCN(Cc2ccc3c(c2)OCO3)CC1 the results were G9a block 50µM*, L3MBTL1 block -10%, JMJD2A Tudor inh -21%, Sfp inh -4%, HP1b chromo inh 15% and BAZ2B block -4%.
COc1ccc(C)cc1NC(=O)c1cc(S(=O)(=O)NC2CCCCCC2)ccc1F was read as G9a block 18%[59 µM], JMJD2A Tudor inh -17%, HP1b chromo inh 20% and BAZ2B block 0%.
For COc1ccc(-n2nnc(-c3nc(-c4ccc5c(c4)OCO5)no3)c2C)cc1Cl the results were G9a block 5%[59 µM], JMJD2A Tudor inh -6%, HP1b chromo inh 20% and BAZ2B block 1%.
Screening COc1cc(C(=O)NCCNc2nc3cc(C)ccc3cc2C#N)cc(OC)c1OC returned G9a block 12%, L3MBTL1 block 6%, JMJD2A Tudor inh 8%, Sfp inh 9%, HP1b chromo inh 54% and BAZ2B block 6%.
`COC(=O)c1cccc(NC2=NS(=O)(=O)c3ccccc32)c1` gave G9a block 1%[59 µM], JMJD2A Tudor inh 5%, HP1b chromo inh 38% and BAZ2B block 7%.
Screening Cc1cc(/C=C(\C#N)C(=O)O)c(C)n1-c1ccc(Br)cc1 returned G9a block 71µM*, JMJD2A Tudor inh -14%[11.4 µM], Sfp inh 2%, HP1b chromo inh -19% and BAZ2B block inconclusive.
CN(C)c1ccc(CNC(=O)CN2C(=O)CCn3nc(-c4cn(C)c5ccccc45)cc32)cc1 was read as G9a block inconclusive, JMJD2A Tudor inh 50µM*, HP1b chromo inh -9%[57 µM] and BAZ2B block 45µM*.
For O=C(COc1ccc(Cl)cc1)NNC(=S)NCc1ccccc1 the results were G9a block 32µM*, JMJD2A Tudor inh -16%, Sfp inh 19%, HP1b chromo inh 16% and BAZ2B block 25%.
Cc1nnc(N/N=C/C(C)c2ccccc2)[nH]c1=O (centres undefined) was read as G9a block inconclusive, L3MBTL1 block 5%, JMJD2A Tudor inh 0.89µM*, Sfp inh 79µM*, HP1b chromo inh 28% and BAZ2B block -25%.
For Fc1ccc(C2=CC(c3ccco3)n3ncnc3N2)cc1 (centres undefined) the results were G9a block inconclusive, L3MBTL1 block -1%, JMJD2A Tudor inh -33%, Sfp inh -24%, HP1b chromo inh 21% and BAZ2B block inconclusive.
